For 35 compounds, Potency results are on record in PubChem BioAssay (NCATS).

Molecules are shown by their SMILES. Records with an inconclusive call do not appear. Entries that show only a call come without a potency. Activity calls are given as the source filed them. Calls follow the shape of the dose curve; as a rule, active = well fitted curve in the direction sought with a large enough effect; inconclusive = small, poorly fitted or top-dose-only effect, or another doubt; inactive = no such curve, though single readings can be large; an effect the other way counts as inactive or inconclusive.
Potency is read from the fitted curve at half-maximal effect.

A short description of the first assay: BET inhibitor-based combinations targeting novel dependencies in MECOM-rearranged (r) AML: HNT-34 cell line (AID 2202234). Also: nearly all actives have a fitted effect of over 35% in size. The settings on record: HNT-34 AML viability, CellTiter-Glo luminescence, 48 h; series mostly up to 46 µM. The procedure, abridged:
(§1)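 Luminescent ATP readout (CellTiter-Glo, 15 min at room temperature) after 48 hr drug exposure gave viability. Dose-response curves, normalized to DMSO and empty-well controls, were summarized as area under the curve and its mean-centred Z-score.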
A general note: In ATP-based viability assays light output follows the ATP content of the culture.
Regarding `Oc1ccc2ccccc2c1SSc1c(O)ccc2ccccc12`, the Potency was 18.6 µM (active).

Turning to `O=c1c(-c2ccc(O)cc2)coc2cc(O)cc(O)c12`, the Potency is 21.5 µM (active).

With `CC(=O)N1CCN(c2ccc(OC[C@H]3CO[C@](Cn4ccnc4)(c4ccc(Cl)cc4Cl)O3)cc2)CC1`, the Potency entry is “inactive”. Still for that read-out and setting: under `Cc1cnc(C(=O)NCCc2ccc(S(=O)(=O)NC(=O)NC3CCCCC3)cc2)cn1` stands “inactive”. The same measure, in the same setting: under `NCCCCNCCCN` stands 23.5 µM (active).

Turning to `C1COC(NC(C2CC2)C2CC2)=N1`, the Potency entry is “inactive”.

Another assay is described as follows: BET inhibitor-based combinations targeting novel dependencies in MECOM-rearranged (r) AML: UCSD-AML1 cell line (AID 2202235). Also: nearly all actives have a fitted effect of over 40% in size. The note with it: UCSD-AML1 AML cells viability, CellTiter-Glo, 48 h; series mostly up to 46 µM. The essentials: as §1
With `COc1ccc(CCN(C)CCCC(C#N)(c2ccc(OC)c(OC)c2)C(C)C)cc1OC` (centres undefined), the Potency is 16.6 µM (active).

On to `Cc1cc(C)c(/C=C2\C(=O)Nc3ccccc32)[nH]1`, for which the Potency result was “inactive”.

Turning to `Cc1cc(Cl)ccc1OCCCC(=O)NO`, the Potency was 3.72 µM (active). Still for that read-out and setting: the value for `NCCc1ccc(O)c(O)c1` was “inactive”. Turning to `O=C1CCC(N2C(=O)c3ccccc3C2=O)C(=O)N1` (centres undefined), the Potency result is “inactive”. Still for that read-out and setting: the value for `CC(C)Cc1ccc(C(C)C(=O)O)cc1` (centres undefined) was “inactive”; that for `NC(N)=NC(=O)c1nc(Cl)c(N)nc1N` was 30.3 µM (active). On the same count and under the same terms, under `CN1CCC(=C2c3ccccc3CC(=O)c3sccc32)CC1` stands “inactive”; under `OC(CCN1CCCCC1)(c1ccccc1)C1CC2C=CC1C2` (centres undefined), “inactive”. Same read-out and setting: the value for `COc1cc(SC)ccc1C(=O)N1CCC(Cc2ccccc2)CC1` was “inactive”; that for `CS(=O)(=O)Nc1ccc([N+](=O)[O-])cc1Oc1ccccc1` was “inactive”. Regarding `Nc1nc(N)c(N=O)c(OCC2CCCCC2)n1`, the Potency is 3.32 µM (active). As to `Nc1nc2c(ncn2COCCO)c(=O)[nH]1`, the Potency entry was “inactive”.

As for `O=C(c1ccc(OCCN2CCCCC2)cc1)c1c(-c2ccc(O)cc2)sc2cc(O)ccc12`, the Potency entry was “inactive”. Consider `NC12CC3CC(CC(C3)C1)C2`, for which the Potency result was “inactive”. The same measure, in the same setting: the value for `Cc1cccc(-c2[nH]c(C(C)(C)C)nc2-c2ccc3nccnc3c2)n1` was “inactive”; that for `CC1COc2c(N3CCN(C)CC3)c(F)cc3c(=O)c(C(=O)O)cn1c23` (centres undefined) was “inactive”. Still for that read-out and setting: the value for `CCN1CCCC1CNC(=O)c1cc(S(=O)(=O)CC)c(N)cc1OC` (centres undefined) was “inactive”; that for `Cc1ccc(N(CC2=NCCN2)c2cccc(O)c2)cc1` was 23.5 µM (active). Still for that read-out and setting: the value for `CCn1cc(C(=O)O)c(=O)c2cc(F)c(N3CCNC(C)C3)c(F)c21` (centres undefined) was “inactive”. As to `CC(C)(Oc1ccc(C2CC2(Cl)Cl)cc1)C(=O)O` (centres undefined), the Potency entry was “inactive”. As to `NC(=O)c1ncn([C@@H]2O[C@H](CO)[C@@H](O)[C@H]2O)n1`, the Potency was 18.6 µM (active). The same measure, in the same setting: the value for `CN(C)CCC=C1c2ccccc2C=Cc2ccccc21` was “inactive”. For the compound `CN1CCC(=C2c3ccccc3C=Cc3ccccc32)CC1`, the Potency entry is “inactive”.

Regarding `CC(C)c1ccc2c(c1)c(SC(C)(C)C)c(CC(C)(C)C(=O)O)n2Cc1ccc(Cl)cc1`, the Potency result is “inactive”. The same measure, in the same setting: the value for `CN[C@H](CC(C)C)C(=O)N[C@H]1C(=O)N[C@@H](CC(N)=O)C(=O)N[C@H]2C(=O)N[C@H]3C(=O)N[C@H](C(=O)N[C@H](C(=O)O)c4cc(O)cc(O)c4-c4cc3ccc4O)[C@H](O)c3ccc(c(Cl)c3)Oc3cc2cc(c3O[C@@H]2O[C@H](CO)[C@@H](O)[C@H](O)[C@H]2O[C@H]2C[C@](C)(N)[C@H](O)[C@H](C)O2)Oc2ccc(cc2Cl)[C@H]1O` was “inactive”; that for `Oc1ccc2ccccc2c1SSc1c(O)ccc2ccccc12` was 23.5 µM (active); that for `CC(=O)N1CCN(c2ccc(OC[C@H]3CO[C@](Cn4ccnc4)(c4ccc(Cl)cc4Cl)O3)cc2)CC1` was “inactive”. On the same count and under the same terms, under `C1COC(NC(C2CC2)C2CC2)=N1` stands “inactive”.

The next assay is described as follows: BET inhibitor-based combinations targeting novel dependencies in MECOM-rearranged (r) AML: AML-191 cell line (AID 2202236; also: nearly all actives have a fitted effect of over 35% in size). The note with it: AML-191 viability, CellTiter-Glo luminescence, 48 h; series mostly up to 46 µM. The essentials:
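Luminescent ATP readout (CellTiter-Glo) after 48 hr drug exposure gives viability. Curves span 11 concentrations and are normalized to DMSO and empty wells. Activity is reported as area under the curve and its Z-transform within each cell line.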
As to `Cc1cc(C)c(/C=C2\C(=O)Nc3ccccc32)[nH]1`, the Potency was 11.8 µM (active). In the case of `Cc1cc(Cl)ccc1OCCCC(=O)NO`, the Potency was 3.72 µM (active). Still for that read-out and setting: the value for `NCCc1ccc(O)c(O)c1` was “inactive”. Same read-out and setting: the value for `Clc1ccc(C(c2ccc(Cl)cc2)n2cc[n+](CC(OCc3ccc(Cl)cc3Cl)c3ccc(Cl)cc3Cl)c2)cc1` (centres undefined) was 18.6 µM (active); that for `O=C1CCC(N2C(=O)c3ccccc3C2=O)C(=O)N1` (centres undefined) was “inactive”; that for `CN1CCC(=C2c3ccccc3CC(=O)c3sccc32)CC1` was “inactive”.

As to `OC(CCN1CCCCC1)(c1ccccc1)C1CC2C=CC1C2` (centres undefined), the Potency entry is “inactive”. Same read-out and setting: the value for `COc1cc(SC)ccc1C(=O)N1CCC(Cc2ccccc2)CC1` was “inactive”; that for `CS(=O)(=O)Nc1ccc([N+](=O)[O-])cc1Oc1ccccc1` was “inactive”. Still for that read-out and setting: the value for `Nc1nc2c(ncn2COCCO)c(=O)[nH]1` was “inactive”; that for `Nc1c2c(nc3ccccc13)CCCC2` was “inactive”. Take `NC12CC3CC(CC(C3)C1)C2`: the Potency entry was “inactive”. As for `CC1COc2c(N3CCN(C)CC3)c(F)cc3c(=O)c(C(=O)O)cn1c23` (centres undefined), the Potency result was “inactive”. Still for that read-out and setting: the value for `CCN1CCCC1CNC(=O)c1cc(S(=O)(=O)CC)c(N)cc1OC` (centres undefined) was “inactive”; that for `CCn1cc(C(=O)O)c(=O)c2cc(F)c(N3CCNC(C)C3)c(F)c21` (centres undefined) was “inactive”. Still for that read-out and setting: under `CC(C[N+](C)(C)C)OC(N)=O` (centres undefined) stands “inactive”; under `CC(C)(Oc1ccc(C2CC2(Cl)Cl)cc1)C(=O)O` (centres undefined), “inactive”; under `CC(C)c1ccc2c(c1)c(SC(C)(C)C)c(CC(C)(C)C(=O)O)n2Cc1ccc(Cl)cc1`, 20.9 µM (active). For `CN[C@H](CC(C)C)C(=O)N[C@H]1C(=O)N[C@@H](CC(N)=O)C(=O)N[C@H]2C(=O)N[C@H]3C(=O)N[C@H](C(=O)N[C@H](C(=O)O)c4cc(O)cc(O)c4-c4cc3ccc4O)[C@H](O)c3ccc(c(Cl)c3)Oc3cc2cc(c3O[C@@H]2O[C@H](CO)[C@@H](O)[C@H](O)[C@H]2O[C@H]2C[C@](C)(N)[C@H](O)[C@H](C)O2)Oc2ccc(cc2Cl)[C@H]1O`, the Potency result was “inactive”. For `Oc1ccc2ccccc2c1SSc1c(O)ccc2ccccc12`, the Potency is 20.9 µM (active). Still for that read-out and setting: under `O=c1c(-c2ccc(O)cc2)coc2cc(O)cc(O)c12` stands 42.8 µM (active); under `CC(=O)N1CCN(c2ccc(OC[C@H]3CO[C@](Cn4ccnc4)(c4ccc(Cl)cc4Cl)O3)cc2)CC1`, “inactive”; under `Cc1cnc(C(=O)NCCc2ccc(S(=O)(=O)NC(=O)NC3CCCCC3)cc2)cn1`, “inactive”. The same measure, in the same setting: the value for `C1COC(NC(C2CC2)C2CC2)=N1` was “inactive”.
